# A selection: hits, their analogues and other compounds. The true share with any hit is near 7.1%.
# MCF10A rerep = induces DNA re-replication in MCF 10a normal breast cells; MCF 10A DNA re-replication, Hoechst nuclear intensity, 48 h; Potency, µM (highest dose often 46.1 µM), inactives show top-dose activity, positive = re-replication, hits mostly activators; 350,000 tested, 2.9% active; AID 624296; also: potency is read from the fitted curve at half-maximal effect; % of control where 0% means no effect; nearly all actives have a fitted effect of over 50% in size
# PINK1 modulator = changes PINK1 expression; PINK1 immunofluorescence, high-content cytometry, 24 h; Potency, µM (series often up to 76.6 µM), for the others: at the top dose activation (PINK1 increase), hits mostly activators; 410,000 tested, 0.2% active; active = well fitted activation curve with a large enough effect; inconclusive = small, poorly fitted or top-dose-only effect; cell line not stated here; also: potency is read from the fitted curve at half-maximal effect; % of control where 0% means no effect; nearly all actives have a fitted effect of over 65% in size
#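 Fluorescence from anti-PINK1 antibody, together with nuclear and cell stains, was scanned on a laser-scanning cytometer. Before staining, stable-line cells were incubated 24 hours with compounds at 5 concentrations; primary antibody 12 h at 10 degrees C.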
# SW480 rerep = induces DNA re-replication in SW480 colon adenocarcinoma cells; Potency, µM (top dose mostly 46.1 µM), for the others: top-dose re-replication activation, actives largely listed as activators; 340,000 tested, 1.8% active; AID 624297; SW480 DNA re-replication, Hoechst DNA content imaging, 48 h; also: potency is read from the fitted curve at half-maximal effect; % of control where 0% means no effect; nearly all actives have a fitted effect of over 55% in size
#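 Cells (250 per well) received 23 nL compound or DMSO by pin tool and were kept 48 hr at 37 C, 5% CO2. Nuclei were then stained with Hoechst for 40 min and scanned for DNA content.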
# S2 tox = reduces viability in counter-screen for ATXN expression inhibitors | 400,000 tested, 0.49% active | Potency, µM (highest dose often 56.7 µM), actives largely listed as cytotoxic | S2 cells (HEK-293 line with an ATXN2-luciferase reporter) viability, CellTiter-Fluor protease fluorescence, 24 h; also: potency is read from the fitted curve at half-maximal effect; nearly all actives have a fitted effect of over 40% in size
# ATXN2 expr inh = reduces ATXN2 reporter expression in HEK-293 cells | HEK-293 ATXN2-luciferase reporter, luminescence, 24 h | Potency, µM (titrated, usually from 57 µM), inactives show at the highest dose activity change, negative = inhibition, usual class: inhibitors | 360,000 tested, 0.72% active | AID 1745845; also: potency is read from the fitted curve at half-maximal effect; % is scaled to controls: 0 for no effect and ±100 for the full control effect; nearly all actives have a fitted effect of over 55% in size
#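 qHTS (up to 57 uM final) was run with 24 h compound exposure of reporter cells at 37 °C. Each well was multiplexed: SteadyGlo luminescence measured ATXN2-luciferase expression after a fluorogenic Gly-Phe-AFC viability readout (25 uM final).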
# IL1B secr inh = inflammasome signaling inhibition, IL-1 beta readout; AID 743279; THP-1 LPS/ATP IL-1B secretion, AlphaLISA, 16 h; hits give low values; activity change, % at 57.5 µM; 360,000 tested, 4.7% active; in the data active = activity change below about -50%; inconclusive = mostly about -30% to -49%; also: % is scaled to controls: 0 for no effect and ±100 for the full control effect
#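 Secreted IL-1B measured by AlphaLISA bead assay after 16 h compound exposure of THP-1 cells; compounds (final up to 57.5 uM) added 1 h before LPS (250 ng/mL) and ATP (1.25 mM) stimulation; lower signal means less secretion.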
# Starred values were filed as active, the others as inactive; i = inactive; ? = inconclusive; / = not tested or not shown; ! = not active in a repeat; [ ] = another dose, or the depositor's remark. Unless noted, calls follow the shape of the dose curve; as a rule, active = well fitted curve in the direction sought with a large enough effect; inconclusive = small, poorly fitted or top-dose-only effect, or another doubt; inactive = no such curve, though single readings can be large; an effect the other way counts as inactive or inconclusive.
SMILES,MCF10A rerep,PINK1 modulator,SW480 rerep,S2 tox,ATXN2 expr inh,IL1B secr inh
Cc1cccc(C)c1-n1nnnc1C(c1cccc2ccccc12)N1CCC(n2c(=O)[nH]c3ccccc32)CC1 (stereo not given),/,-1%,/,i,12%,-18
CCCCOc1ccc(CN2CCN(CCO)CC2)cc1,26%,-1%[38.3 µM],-5%,i,6%,13
NC(=O)c1c(Br)n(C2OC(CO)C(O)C2O)c2ncnc(N)c12 (stereo not given),2.3µM*,-7%,?,?,21µM*,-76*
CCOC(=O)C1(c2ccccc2)CCN(CCC(=O)Nc2ccc(OC)cc2)CC1,/,0%,/,i,/,-15
O=C1NC(=O)C(=Cc2cc(Cl)ccc2OCc2ccc(C(=O)O)cc2)C(=O)N1,0.92µM*,6%,?,i,12%,76
COc1ccc(C2=CC(c3ccc4c(c3)OCO4)c3c(c4ccccc4oc3=O)O2)cc1OC (stereo not given),2.6µM*,1%,6.5µM*,?,-12%,-21
CCOc1cc(CNCCc2c[nH]c3ccccc23)cc(Cl)c1OC,?,-1%,?,?,?,-103*
O=c1[nH]c2ccccc2n1C1CCN(C(c2ccccc2OC(F)(F)F)c2nnnn2Cc2ccccc2)CC1 (stereo not given),/,0%,/,10µM*,18µM*,-16
CCOC(=O)[C@]12Cc3cc(OC)ccc3[C@H]1N(CC(=O)OC)C(=O)c1ccccc12,/,1%,/,?,15%,32
CCOC(=O)N1CCC(NC(=O)CCc2nc(C3=CCN(C)CC3)no2)CC1,-1%,-4%,1%,i,1%,-63*!
Cc1ccc(S(=O)(=O)N2CCCCC2)cc1NC(=O)CSc1ncnc2ccccc12,?,0%,?,?,?,-97*
CC[C@H](C)[C@@H](C(=O)N1CCCC1c1nccs1)N(C)C(=O)[C@H](CC(C)C)N(C)C(=O)[C@H](Cc1ccc(OC)cc1)N(C)C(=O)/C=C(\C)OC (stereo not given in full),?,0%,21µM*,?,-31%,73
COP(=S)(OC)SCn1nnc2ccccc2c1=O,-3%,1%,-5%,i,-21%,-93*
CC(C)CCC(=O)OC1CCC2C3CCC4=CC(=O)CC[C@]4(C)C3CC[C@]12C (stereo not given in full),?,/,1%,/,/,/
CCOC(=O)C1(c2ccccc2)CCN(CCC(C#N)(c2ccccc2)c2ccccc2)CC1,?,12%,2.8µM*,i,106%,-29
CC[N@+]1(C)CCC[C@@H](OC(=O)C(O)(c2ccccc2)c2ccccc2)C1,/,/,/,i,/,/
CCN1C[C@@]2(OC(=O)c3ccccc3NC(C)=O)CCC(OC)[C@@]34C5CC6C(OC)C[C@@](O)(C(CC23)[C@@H]14)C5(O)C6OC (stereo not given in full),/,1%,/,/,/,/
Oc1ccc(Cl)cc1,9%,0%,?,i,-12%,24
Cc1cccc(OC(=O)N2CCOCC2)c1,5%,-1%,0%,i,-5%,6
COc1ccc(CCNC(=O)N2c3ccccc3Sc3ccccc32)cc1,16µM*,2%,24%,?,-24%,?
CSc1ccc(C(=O)C2CCCN(Cc3cc4ccccc4[nH]3)C2)cc1 (stereo not given),1%[9.22 µM],6%,8%,i,-38%,-100*
CCOP(=O)(OCC)c1nc(-c2cccc3ccccc23)oc1N1CCOCC1,?,-1%,13%,/,-14%,-73*
CCc1c(C(=O)C(N)=O)c2c(OCC(=O)O)cccc2n1Cc1ccccc1,/,/,/,/,-2%,/
Cc1ccc(-c2csc(NC(CO)c3nc4ccccc4n3CCOCCO)n2)cc1 (stereo not given),?,2%,8%,i,11%,40
CSc1ccccc1NC(=O)CN(C)CC(=O)c1[nH]c(C)c(C(C)=O)c1C,?,1%,15%,i,-1%,18

# Source: PubChem BioAssay
